# Laboratory results from PubChem BioAssay AID651871 (Sanford-Burnham Center for Chemical Genomics, 2012).
# Several values for one entry are separate records, joined by “and”; a condition that tells them apart may be missing. Equal values may be shown once.
# Test system: H9c2
# Test: cardiomyocyte survival under oxidative or metabolic stress – cell-based, panel, H9c2 and HL-1, ATP luminescence, set 2, SAR follow-up (AID 651871);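 also: cells exposed to stressor for 2 h before ATP readout; reference of the scale not given here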
# Settings: H9c2/HL-1 cardiomyocytes, 2-deoxyglucose stress, with 2-deoxyglucose; run 2, at 79 µM (top of the series)
row,SMILES,activity (protection/inhibition)
1,COc1ccc2nc(-c3cc(OC)c(OC)c(OC)c3)cc(C(=O)NCC(=O)Nc3ccc(C(C)=O)cc3)c2c1,82.4%
2,COc1ccc2c(c1OC)C(=O)N1c3ccccc3C(=O)N(Cc3cccc(Cl)c3Cl)C21 (stereo not drawn),53% and 81.7% and -4.06%
3,CCOC(=O)c1cccc(NC(=O)CNC(=O)c2cc(-c3cc(OC)c(OC)c(OC)c3)nc3ccccc23)c1,78.5%
